Out of some 2,100 compounds screened, about 670 (32%) were called active. Another 50% or so got no clear call; they are omitted. The list shows a part of the results. A number with no mark means an inactive call. Calls follow the shape of the dose curve; as a rule, active = well fitted inhibition curve with a large enough effect; inconclusive = small, poorly fitted or top-dose-only effect; inactive = no such curve, though single readings can be large or run the other way.
% is scaled to controls: 0 for no effect and ±100 for the full control effect; potency is read from the fitted curve at half-maximal effect.

The assay in a line: CMV-Luciferase Counterscreen for Inhibitors of ATXN expression. Also: nearly all actives have a fitted effect of over 55% in size. Conditions: HEK-293 CMV-luciferase reporter, luminescence, 24 h; series mostly up to 57.5 µM; activity change, negative = inhibition: at the top concentration. Background: Counterscreens check selectivity or assay interference.
Turning to `O=C(Nc1ccc(Cl)c([N+](=O)[O-])c1)c1ccc(NCCCN2CCOCC2)c([N+](=O)[O-])c1`, the “activity change, negative = inhibition” value is 1.7%.

Consider `O=C(Nc1cccc2c1CCCC2)c1cc([N+](=O)[O-])ccc1Cl`, for which the Potency was 6.31 µM (active).

In the case of `O=C(Nc1ccc(N2CCN(C(=O)c3ccco3)CC2)c(Cl)c1)c1cccs1`, the Potency is 20 µM (active).

`CCOC(=O)N1CCN(c2ccnc3cc(Cl)ccc23)CC1`: the Potency was 2.51 µM (active).

In the case of `CCN1CCN(c2ccc(S(=O)(=O)N3CCCCC3)cc2NC(=O)/C=C/c2ccc([N+](=O)[O-])cc2)CC1`, the activity change, negative = inhibition is -17.9% [at 11.4 µM].

With `CC(=O)Nc1ccc(NC2=Nc3ccccc3N3C2=Nc2c(c(C)nn2-c2ccccc2)C3c2ccccc2)cc1` (configuration not stated), the Potency was 1.12 µM (active).

On to `CCn1c2ccccc2c2cc(/C=N/NC(=O)c3ccncc3)ccc21`, for which the Potency was 2.82 µM (active).

In the case of `C=CCc1cccc(/C=N/NC(=O)CCCNc2ccc(C)cc2)c1O`, the Potency was 15.8 µM (active).

For `CCOC(=O)c1cnc(-n2nc(C)cc2C)nc1NC1CCCC1`, the Potency is 1.78 µM (active).

Regarding `O=S(=O)([N-]c1nc2ccccc2nc1-[n+]1ccc(Cc2ccccc2)cc1)c1ccc(Br)s1`, the Potency was 14.1 µM (active).

`CC1(S(=O)(=O)O)CC(=O)c2ccccc2C1=O` (configuration not stated): the Potency was 28.2 µM (active).

Consider `CCOC(=O)Cn1cc(C(=O)c2ccco2)c2ccccc21`, for which the activity change, negative = inhibition is -4.82% [at 11.4 µM].

As to `Cn1c(NCCN2CCCC2)nc2cc(-c3ccsc3)sc2c1=O`, the “activity change, negative = inhibition” value is -18.1%.

With `Cc1cccc(NC(c2ccc(C)s2)c2ccc3ccc(C)nc3c2O)n1` (configuration not stated), the “activity change, negative = inhibition” value is 21.1%.

`Cc1ccc(CN2CCC(c3cc(-c4ccc(Cl)cc4)n[nH]3)CC2)cc1`: the Potency was 22.4 µM (active).

`CC(=O)c1ccc(N2CCc3ccccc3C2)c([N+](=O)[O-])c1`: the “activity change, negative = inhibition” value is -14%.

For the compound `COc1ccc(-c2c[n+]3c(n2-c2ccc(C)cc2)CCCCC3)cc1`, the Potency was 6.31 µM (active).

In the case of `O=c1oc2ccccc2c(O)c1Cc1cc(Cl)c2cccnc2c1O`, the Potency was 10 µM (active).

Take `Cn1cc(/C=C/c2cc[n+](C)cc2)c2cc(F)ccc21`: the Potency is 11.2 µM (active).

In the case of `O=C(/C=C/c1ccccc1)NC(=S)NNC(=O)c1cnccn1`, the Potency was 8.91 µM (active).

As to `Oc1ccc(Cc2ccccc2)c2cccnc12`, the Potency is 11.2 µM (active).

For `C/C(=N\NC(=O)c1cc(-c2cccnc2)nc2ccccc12)c1ccc(O)cc1O`, the Potency was 2.51 µM (active).

Take `Cc1ccc(C2CC(=O)Nc3c2ccc2ccccc32)cc1[N+](=O)[O-]` (configuration not stated): the Potency was 17.8 µM (active).

In the case of `CC(=O)NC(c1ccc2ccccc2c1)c1ccc2cccnc2c1O` (configuration not stated), the Potency is 0.355 µM (active).

Take `CCCC(=O)Nc1ccc2nc(SCC(=O)N3CCCC3)sc2c1`: the “activity change, negative = inhibition” value was -8.01%.

Regarding `CCOC(=O)c1c(-c2ccccc2)oc2ccc(OCC(=O)NN)cc12`, the Potency is 28.2 µM (active).

`Cc1cc2sc3ccc(C#CC4(O)CCCCC4)cc3c(=O)c2cc1C`: the Potency is 0.0316 µM (active).

For the compound `O=C(Nc1cccnc1)C1Cc2c(-c3ccc4c(c3)OCO4)ccnc2O1` (configuration not stated), the activity change, negative = inhibition was -23.6% [at 11.4 µM].

Take `CCc1ccc(-c2csc(NC(=O)C3CC(=O)N(c4ccc5c(c4)OCCO5)C3)n2)cc1` (configuration not stated): the Potency is 10 µM (active).

As for `COC(=O)Cc1[nH]n(-c2nc3ccccc3s2)c(=O)c1C(C)=Nc1ccc(C)cc1`, the Potency was 0.501 µM (active).

As for `Cc1cnc(NC(=O)CCCc2nc3ccccc3s2)s1`, the “activity change, negative = inhibition” value was 91.3%.

With `COC(=O)c1c(NC(=O)/C=C/C(=O)O)sc(C)c1-c1ccc(C(C)C)cc1`, the Potency is 14.1 µM (active).

Consider `O=C(c1ccco1)N1CCN(c2ccnc3cc(Cl)ccc23)CC1`, for which the Potency was 14.1 µM (active).

Regarding `Cc1ccc(C(=O)N/C(=C\c2ccc(-c3ccc(Cl)cc3)o2)C(=O)NCCCN(C)C)cc1`, the “activity change, negative = inhibition” value was -11.4%.

Take `Cc1ccc(C)c(NC(=O)c2ccccc2NS(=O)(=O)c2cc([N+](=O)[O-])ccc2C)c1`: the Potency was 1 µM (active).

On to `Cc1ccc(S(=O)(=O)c2cc3cc(Br)ccc3oc2=O)cc1`, for which the “activity change, negative = inhibition” value was -15.7%.

In the case of `Cc1[nH]c(=O)c(C(=O)/C=C/c2ccccc2)c2c1CCCC2`, the Potency was 8.91 µM (active).

With `O=C(Nc1ccc(N2CCOCC2)c(Cl)c1)c1c(F)c(F)c(F)c(F)c1F`, the activity change, negative = inhibition is 29.5% [at 11.4 µM].

Regarding `CCc1nc2ccc(C(=O)Nc3cc(-c4ccccc4)ccc3OC)cn2c1N(CC)CC(=O)N(C)C`, the Potency is 31.6 µM (active).

As to `O=C(CN1CCCC1)N/N=C/c1c(O)ccc2ccccc12`, the Potency was 1.78 µM (active).

`O=C(N/N=C/c1ccc(O)cc1O)/C(=C/c1ccccc1)CCO`: the Potency is 1.78 µM (active).

Take `CC(C)c1cccc(C(C)C)c1Nc1cn[nH]c1`: the activity change, negative = inhibition is -9.58% [at 11.4 µM].

On to `O=C(Cn1c(=O)n(CC(=O)NCc2ccccc2)c2ccccc21)NCc1ccccc1`, for which the “activity change, negative = inhibition” value is 22.5%.

As for `c1ccc(-c2cccc(-c3ccccn3)n2)nc1`, the activity change, negative = inhibition is 72.5% [at 11.4 µM].

Turning to `COCC(=O)OC/C(O)=C(\C#N)c1nc2ccccc2[nH]1`, the activity change, negative = inhibition was -13.1% [at 11.4 µM].

Consider `O=C(/C=C/c1ccccc1)c1cc(Br)ccc(=O)c1O`, for which the “activity change, negative = inhibition” value was -15.1%.

Take `Cc1ccc(-n2ncc(C(=O)Nc3ccc(Cl)cc3)c2C2CCNCC2)cc1C`: the “activity change, negative = inhibition” value was -12.6%.

Regarding `COc1ccc(CC(=O)Nc2nc(-c3ccc(F)c(F)c3)cs2)cc1OC`, the Potency is 6.31 µM (active).

As for `NS(=O)(=O)c1ccc(CCNc2ccn3nc(-c4cccc(C(F)(F)F)c4)cc3n2)cc1`, the Potency is 31.6 µM (active).

As to `O=C(NCc1ccco1)/C(=C/c1cccc(C(F)(F)F)c1)c1nc2ccccc2[nH]1`, the activity change, negative = inhibition was -12% [at 11.4 µM].

Take `CC(C)(O)C#Cc1ccc([C@@H]2C[C@H]3CN(c4ccccc4)C(=O)[C@]34CCCN24)s1`: the “activity change, negative = inhibition” value was 51.4%.

As for `CC(=O)Nc1cc(-c2ccc(C(=O)NC3CC3)cc2)cn2c(-c3cccc(C(C)=O)c3)cnc12`, the “activity change, negative = inhibition” value is 3.81%.

Consider `Cn1c(=O)c2c(nc(CN3CCN(Cc4ccccc4)CC3)n2Cc2ccc(Cl)cc2)n(C)c1=O`, for which the Potency is 17.8 µM (active).

Take `CN1CCN(c2cc(-c3cc(O)c4ncccc4c3)ccn2)CC1`: the Potency is 14.1 µM (active).

On to `COc1cc(-c2cc3nc(NCc4cccc(Cl)c4)ccn3n2)cc(OC)c1OC`, for which the Potency is 3.55 µM (active).

Regarding `CCOC(=O)/C=C/C(=O)Nc1ccc(Oc2ccccc2)cc1`, the activity change, negative = inhibition was -6.32% [at 11.4 µM].

Turning to `CCn1c(CCC(=O)Nc2nc3c(s2)CCCC3)nc2cc(S(=O)(=O)N(C)C)ccc21`, the activity change, negative = inhibition is 4.42% [at 11.4 µM].

Turning to `Cc1cccc(N=C2NN=C(c3c(C)[nH]c4ccccc34)CS2)c1`, the Potency was 12.6 µM (active).

As for `CN(C)c1nc(N/N=C/c2c[nH]c3ccccc23)nc(N2CCOCC2)n1`, the activity change, negative = inhibition was -16.1% [at 11.4 µM].

With `Cc1ccc(OCC(=O)c2cc(C)n(Cc3cccs3)c2C)c([N+](=O)[O-])n1`, the Potency is 3.98 µM (active).

On to `O=C(N/N=C(\Cc1ncc[nH]1)c1ccccc1)c1cccnc1`, for which the Potency was 3.98 µM (active).

As to `CC(C)(C)c1cc(C(=O)N/N=C/c2ccc([N+](=O)[O-])s2)n[nH]1`, the Potency was 11.2 µM (active).

Consider `COc1ccccc1C(=O)Nc1nc(-c2ccc(S(=O)(=O)N3CCOCC3)cc2)cs1`, for which the Potency is 1.58 µM (active).

With `CN(C)S(=O)(=O)c1ccc(-c2csc(N/N=C/c3ccco3)n2)cc1`, the Potency was 2.51 µM (active).

On to `CCc1ccc(-c2nc(CS(=O)CC(=O)NCc3ccco3)c(C)o2)cc1` (configuration not stated), for which the Potency was 0.501 µM (active).

`O=C(NN=Cc1c(O)ccc2ccccc12)c1ccc2c(c1)OCO2`: the Potency is 2.24 µM (active).

Take `COc1ccc(-c2nc(NC(=O)C3CC(=O)N(c4ccc5c(c4)OCCO5)C3)sc2C)cc1` (configuration not stated): the Potency was 10 µM (active).

Take `CC[C@]12c3[nH]c4ccc(Cl)cc4c3CCN1C(=O)[C@@H](CC(=O)NCC13CC4CC(CC(C4)C1)C3)C[C@@H]2C(=O)N1CCN(C(=O)C2CC2)CC1`: the Potency is 14.1 µM (active).

As for `CCOC(=O)c1c(-c2ccccc2)oc2cc(CN(C)C)c(O)c(CN(C)C)c12`, the Potency is 8.91 µM (active).

Take `N#Cc1cc2c(=O)n3ccccc3nc2n(-c2ccccc2Cl)c1=O`: the “activity change, negative = inhibition” value was -3.29%.

`O=c1cc(-c2ccccc2Cl)oc2c([N+](=O)[O-])c(O)cc(O)c12`: the Potency was 1.26 µM (active).

As for `O=C(Nc1ccccc1Cl)N1CCCN(c2nc(-c3ccccc3)ns2)CC1`, the Potency was 14.1 µM (active).

As to `Cc1cc(O)c(C(C)C)cc1N=Cc1ccc(N(C)C)cc1`, the activity change, negative = inhibition was 0.592% [at 11.4 µM].

Regarding `O=C(O)CSc1cc(NS(=O)(=O)c2ccc(Cl)cc2)c2ccccc2c1O`, the Potency is 28.2 µM (active).

For the compound `O=[N+]([O-])c1c(Nc2ccccn2)cc(Cl)c2nonc12`, the Potency was 11.2 µM (active).

For the compound `Cc1onc(-c2c(Cl)cccc2Cl)c1C(=O)N/N=C(\N)COc1ccc(Cl)cc1`, the Potency is 3.55 µM (active).

Consider `N#C/C(=C\c1ccc([N+](=O)[O-])o1)c1nc2ccccc2[nH]1`, for which the Potency was 22.4 µM (active).

Take `C(=N\Nc1ccc2nncn2n1)/c1ccccn1`: the Potency was 17.8 µM (active).

Turning to `NNC(=O)c1nc(-c2ccccc2)cc(-c2ccccc2)n1`, the “activity change, negative = inhibition” value is 23.1%.

Take `COc1ccc(/C=C/C(=O)c2cc3cccc(OC)c3oc2=O)cc1`: the “activity change, negative = inhibition” value is 30%.

In the case of `O=C(CCSc1nc2ccccc2s1)N/N=C/c1c(O)ccc2ccccc12`, the Potency was 7.94 µM (active).

With `Cc1cccc(NC(=O)c2ccc(S(=O)(=O)N(C)c3ccccc3)cc2)n1`, the Potency is 14.1 µM (active).

On to `O=C(N/N=C\c1cc(Cl)ccc1O)c1ccc(S(=O)(=O)N2CCCCC2)cc1`, for which the Potency is 0.316 µM (active).

Turning to `Cc1cc(NCc2ccccn2)n2nc(C)c(-c3ccc(Cl)cc3)c2n1`, the Potency is 20 µM (active).

On to `CCCC[C@@H](CNC)NC[C@H](NCCCCC1CCCCC1)C(C)C`, for which the Potency was 35.5 µM (active).

Consider `CCOP(=O)(OCC)C(Cc1ccccc1)N=C(c1ccccc1)c1ccccc1` (configuration not stated), for which the Potency is 22.4 µM (active).

For the compound `Cn1c(=O)c2c(nc(SCCN3CCOCC3)n2Cc2cccc3ccccc23)n(C)c1=O`, the activity change, negative = inhibition was -18.8% [at 11.4 µM].

As for `COCCCNCCCOc1ccc(Cl)cc1C(C)(C)C`, the Potency was 22.4 µM (active).

Regarding `COc1ccc(Cc2nnc(N/N=C/c3ccc(O)cc3)[nH]c2=O)cc1OC`, the Potency is 0.891 µM (active).

In the case of `CCOC(=O)C(C(C)=O)c1c(Br)c(O)c(O)c2c(C(=O)c3ccc(C)cc3)coc12` (configuration not stated), the Potency is 2.51 µM (active).

Turning to `CS(=O)(=O)Nc1cccc(NC(=O)c2cccc3c(-c4cccc(C(N)=O)c4)coc23)c1`, the “activity change, negative = inhibition” value was -17.1%.

Take `CCOC(=O)Oc1c(OC)cc(C(=O)O[C@@H]2C[C@@H]3CN4CCc5c([nH]c6cc(OC)ccc56)[C@H]4C[C@@H]3[C@H](C(=O)OC)[C@H]2OC)cc1OC`: the Potency was 28.2 µM (active).

For the origin of these results see PubChem BioAssay AID1745847 (National Center for Advancing Translational Sciences (NCATS), 2022).
